# A selection: hits, their analogues and other compounds. The true share with any hit is near 11%.
# HCV inh = blocks hepatitis C virus | Huh7.5.1 HCVcc-Cre infection, luciferase reporter, 44 h | Potency, µM (series often up to 41.8 µM), inactives show top-dose activity change, negative = inhibition, most hits filed as inhibitors | hit rate 3.4% among 340,000 | AID 651820
#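 After 44 h co-culture of compound, cells and HCVcc-Cre (~0.5 moi), substrate is added for 15 min at room temperature and luciferase measured over 15 sec. Cells were seeded at 1,000/well and pre-cultured 4 h.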
# Pf growth 96h = P. falciparum growth inhibition at 96 hours; P. falciparum luciferase reporter growth, 96 h; Potency, µM (top dose mostly 28.7 µM), for the others: top-dose activity change, negative = inhibition, usual class: inhibitors; hit rate 6.9% among 320,000
#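 P. falciparum expressing integrated firefly luciferase grown in erythrocytes (2% hematocrit, 0.05% parasitemia final) with compounds for 96 hours at 37 C, 5% CO2. Growth inhibition read as loss of luminescence after adding luciferase detection reagent.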
# Pf growth 48h = inhibits P. falciparum growth in the first generation, 48 h. AID 504832. Potency, µM (titrated, usually from 28.7 µM), without a hit: at the highest dose activity change, negative = inhibition, hits mostly inhibitors. P. falciparum luciferase growth in erythrocytes, 48 h. hit rate 5.9% among 310,000
#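 Growth was read as firefly luciferase luminescence after a 48 h, 37 C, 5% CO2 exposure of compounds to reporter-bearing P. falciparum cultures (0.1% parasitemia, 2% hematocrit final) in Albumax-supplemented RPMI 1640.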
# AMA1 RON2 block = disrupts binding of P. falciparum AMA1 to RON2; AlphaScreen AMA1-biotinylated RON2 peptide binding; Potency, µM (titrated, usually from 58.2 µM), inactives show at the top dose activity change, negative = inhibition, actives largely listed as inhibitors; hit rate 0.2% among 360,000; AID 720542;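 further: 0% = vehicle wells and -100% = peptide control; nearly all actives have a fitted effect of over 45% in size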
#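 AMA1 (3D7) with his tag at 25 nM final met compounds first, then biotinylated RON2 peptide at 25 nM; detection used donor plus acceptor beads, 10 µg/mL apiece, read by AlphaScreen after 30 min at room temperature.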
# * = called active by the depositor; u = inconclusive; x = no result shown. The call rests on the fitted dose curve; in most records, active means well fitted curve in the direction sought with a large enough effect; inconclusive means small, poorly fitted or top-dose-only effect, or another doubt; inactive means no such curve, though single readings can be large; an effect the other way counts as inactive or inconclusive. Unless noted, on the % scale 0 is the no-effect control and ±100 the full control effect; potency means the concentration at half of the fitted maximal effect.
SMILES,HCV inh,Pf growth 96h,Pf growth 48h,AMA1 RON2 block
COc1ccc(/C=N/NC(=O)c2nc(-c3ccccc3)cc(-c3ccccc3)n2)cc1OC,u,2.33µM*,u,-6.2%
Cc1coc2c(C)c3oc(=O)c(CCC(=O)N4C[C@H]5C[C@@H](C4)c4cccc(=O)n4C5)c(C)c3cc12,-15.7%,u,3.29µM*,-14.2%
O=[N+]([O-])c1ccc(N2CCCC2)cc1N1CCCC1,2.51µM*,81.2%,2.6%,u
COC(=O)c1ccc(COc2ccccc2/C=C(\C#N)C(=O)Nc2ccccc2C)cc1,12.3%,11.4%,29.3%,14.8%
Fc1ccccc1CN1CCCCCCC1,21.0%,8.1%,x,-2.1%
CCOc1ccc2nc3cc(N=Nc4ccc(N)nc4N)ccc3c(N)c2c1,11.2µM*,x,x,u
CC(C)OC(=O)N(C)C[C@@H]1OCc2ccccc2-c2c(n(C)c3ccccc23)C(=O)N([C@@H](C)CO)C[C@H]1C,x,x,x,9.4%
C/C(Cl)=C\Cn1c(O)c(N=NC(N)=S)c2cc(Br)ccc21,11.2µM*,u,10.4µM*,42.6%
Cn1c(SCC(=O)Nc2nccs2)nnc1-c1ccc(S(=O)(=O)N2CCCC2)cc1,3.5%,6.57µM*,x,5.1%
CCCc1cc(=O)oc2c(CN3CCN(C)CC3)c(O)ccc12,2.5%,-1.7%,0.5%,-2.7%
Cc1ccc(NC(=O)C2(C)CCN2Cc2ccccc2OC(F)F)cc1 (stereo unspecified),x,x,x,11.9%
CCOc1ccc(NC(=S)NC23CC4CC(CC(C4)C2)C3)cc1,16.4%,20.9%,10.4µM*,0.0%
Cc1ccc(C(C(=O)NCC2CCCO2)N(C(=O)c2snc(C(N)=O)c2N)c2ccc3c(c2)OCCO3)cc1 (stereo unspecified),u,-3.8%,10.4µM*,u
Cc1c(F)c(N2CCNC(C)C2)cc2c1c(=O)c(C(=O)O)cn2C1CC1 (stereo unspecified),x,6.75µM*,-18.9%,x
Cc1cc(C(=O)C(C)OC(=O)c2ccc(NC(=O)CC#N)cc2)c(C)n1-c1ccccc1 (stereo unspecified),u,8.28µM*,13.1µM*,-20.9%
O=C(COC(=O)CCSc1ccccc1)Nc1cc(F)ccc1F,25.4%,24.2%,0.0%,11.4%
O=S(=O)(NC[C@@H]1CCC[C@H](CNS(=O)(=O)c2c(F)cccc2F)C1)c1ccc2c(c1)OCCO2,x,u,8.28µM*,x
CCN(C(=O)CCS(=O)(=O)c1ccc2c(c1)oc(=O)n2C)c1ccc(OC)cc1,20.0%,10.4µM*,-28.9%,-2.9%
Cc1ccc(CONC(=O)c2ccc(OC(F)F)cc2)cc1,-20.9%,55.2%,16.2%,-4.9%
CCn1c(CN2CCN(C(c3ccccc3)c3ccccc3)CC2)nc2c1c(=O)n(C)c(=O)n2C,u,3.29µM*,x,9.0%
CC(Sc1ccc(S(=O)(=O)N2CCN(C)CC2)cn1)C(=O)Nc1cccc(Cl)c1Cl (stereo unspecified),u,x,x,-18.7%
CC(=O)Nc1ccc(C(=O)COC(=O)C2CC2C)c(F)c1 (stereo unspecified),12.6µM*,31.2%,-23.3%,6.0%
Cc1ccc(S(=O)(=O)Oc2ccc(C3C4=C(CCCC4=O)N(CCC(=O)O)C4=C3C(=O)CCC4)cc2Cl)cc1,12.6%,3.29µM*,3.29µM*,10.4%
N=C(N)c1ccc(Cl)cc1,1.4%,-3.4%,-17.7%,5.2%
CC1(C)OC(=O)C2=C(C[C@@H](CCOCc3ccccc3)O[C@@H]2c2ccc(F)cc2)O1,x,x,x,-6.5%
SMILES,HCV inh,Pf growth 96h,Pf growth 48h,AMA1 RON2 block
COc1ccc(-c2ccc3c(c2)S(=O)(=O)c2cccc(C(=O)NC[C@@H]4CCCO4)c2C3=O)cc1OC,u,u,13.1µM*,-20.0%
COc1cc2cnc(-c3cccnc3)cc2cc1OC,-13.8%,x,x,-5.7%
CCCNC(=O)c1nn2c(C(F)(F)F)cc(-c3ccccc3)nc2c1Br,u,9.28µM*,u,0.8%
Cc1nc2ccsc2c(=O)n1-c1ccc(Cl)cc1,7.3%,-26.3%,-10.0%,u
CCOc1ccccc1N1CCN(CC(O)COc2ccc3c(C)cc(=O)oc3c2)CC1 (stereo unspecified),u,-2.2%,8.28µM*,-0.1%
CC1CCCCN1S(=O)(=O)c1ccc(NC(=O)c2cccc(-n3cnnn3)c2)cc1 (stereo unspecified),u,u,9.28µM*,-5.1%
O=C(NCCC(NS(=O)(=O)OCC(Cl)(Cl)Cl)c1ccccc1)C(F)(F)F (stereo unspecified),17.3%,34.5%,11.5%,-3.8%
Cc1ccc(C)c(N2N=C(C(=O)N(CC(C)C)c3c(N)n(Cc4ccccc4)c(=O)[nH]c3=O)CCC2=O)c1,-6.6%,7.38µM*,13.1µM*,1.8%
O=C(O)c1cccc(-n2c(O)c(C=C3N=c4ccccc4=N3)sc2=S)c1,21.8%,u,11.7µM*,75.9%
O=C(CSc1ccccn1)Nc1nncs1,6.4%,19.6%,7.1%,-15.6%
Cc1cc(C)n(CCNC(=O)CC2C(=O)NCCN2Cc2ccccc2C(F)(F)F)n1 (stereo unspecified),7.7%,-1.5%,-5.2%,5.1%
COc1cc(Cn2c(N)c(C#N)c3nc4ccccc4nc32)cc(OC)c1,u,2.33µM*,u,-4.4%
C/C(=N\Nc1nc2ccccc2[nH]1)c1ccccn1,x,u,2.94µM*,x
CC(C(=O)N1CCCC1)N(C)CC(=O)Nc1cccc(F)c1 (stereo unspecified),7.4%,u,8.2%,19.6%
Cc1c(N)cc[n+](CC(=O)c2ccccc2)c1C,8.91µM*,-2.9%,-30.3%,-17.9%
O=C1c2ccccc2N[C@@H]2C=CC[C@@H]2N1O,12.4%,x,x,62.1%
CCC(=O)Nc1cccc(-c2nc3ccccc3o2)c1,u,x,43.4%,-0.6%
O=C(CCS(=O)(=O)CCN1CCOCC1)NCNC(=O)CCS(=O)(=O)CCN1CCOCC1,7.8%,-2.0%,-9.7%,-4.6%
Clc1cccc(Cl)c1/C=N/Nc1c(Cl)cncc1Cl,u,2.4%,0.1%,-6.2%
CN(C)CCCN(C(=O)c1ccco1)c1nc2ccc(Cl)cc2s1,25.1µM*,-16.0%,0.3%,-25.8%
CCN(CC)S(=O)(=O)c1ccc(N2CCOCC2)c(NS(=O)(=O)c2ccc(C)cc2)c1,0.3%,5.86µM*,u,-0.3%
CCOC(=O)N1CCN(CC(O)COCc2cc(OC)c(OC)c(OC)c2)CC1 (stereo unspecified),5.1%,7.6%,-3.9%,-22.1%
Cc1cc(OCc2cn(CC(=O)c3ccc(O)cc3)nn2)ccc1[N+](=O)[O-],u,x,x,-2.4%
O=C(NN1CCOCC1)c1cccc2ccccc12,23.8%,0.0%,9.9%,13.1%
CCOc1ccc(C(Nc2cccnc2)c2cc(Cl)c3cccnc3c2O)cc1 (stereo unspecified),u,u,u,5.5%
CCN(CC)CCOC(=O)/C=C/c1ccccc1,6.6%,81.2%,56.9%,-2.2%

# Bioassay records: PubChem, National Center for Advancing Translational Sciences (NCATS)
